Measured values: PubChem BioAssay (EPA / NIEHS)
Results filed as inconclusive are left out. Activity calls are given as the source filed them. How the source made its calls, unless noted: active means hit-call score of the fitted dose curve at least 0.9, where 1 is the maximum; inactive means score below 0.9.

Columns and labels:
[1] = read-out: E-selectin (Homo sapiens) (UniProt P16581); assay: BSK_3C_Eselectin: BioMAP Diversity Plus: 3C Assay for Eselectin Biomarker Activity (AID 2283015); settings: primary human endothelial cells (HUVEC); actives raise or lower the signal
Outline: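 E-selectin ELISA readout, fitted bidirectionally relative to DMSO, taken 24 h post-dosing in HUVEC cultures of the 3C system. Overt cytotoxicity tracked with sulforhodamine B staining of parallel wells.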

[2] = read-out: Interleukin-1 alpha (IL1a), IL1A (gene 3552); assay: BSK_BE3C_IL1a: BioMAP Diversity Plus: BE3C Assay for Interleukin-1 alpha (IL1a) Biomarker Activity (AID 2283016); settings: primary human bronchial epithelial cells; actives raise or lower the signal
Outline: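 Measured in human lung primary bronchial epithelial cells: IL-1a by ELISA at 24 h after dosing, with bidirectional fitting against DMSO.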

[3] = read-out: Monocyte Chemoattractant Protein-1 (MCP1), CCL2 (gene 6347); assay: BSK_4H_MCP1: BioMAP Diversity Plus: 4H Assay for Monocyte Chemoattractant Protein-1 (MCP1) Biomarker Activity (AID 2283018); settings: primary human endothelial cells (HUVEC); actives raise or lower the signal
Outline: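 Primary human umbilical vein endothelium is exposed to chemical for 24 h before MCP-1 is assayed by ELISA. Concentration-response fitted bidirectionally relative to DMSO.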

[4] = read-out: Human Leukocyte Antigen - DR isotype (HLADR), HLA-DRA (gene 3122); assay: BSK_3C_HLADR: BioMAP Diversity Plus: 3C Assay for Human Leukocyte Antigen - DR isotype (HLADR) Biomarker Activity (AID 2283019); settings: primary human endothelial cells (HUVEC); actives raise or lower the signal
Outline: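 Bidirectional fitting against DMSO was applied to the HLA-DR ELISA signal from human umbilical vein endothelial cells, 24 h post-dose. Cytotoxicity came from parallel SRB total-protein staining; 3C proliferation was counted by SRB at 48 h.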

[5] = read-out: Interleukin-8 (IL8), CXCL8 (gene 3576); assay: BSK_3C_IL8: BioMAP Diversity Plus: 3C Assay for Interleukin-8 (IL8) Biomarker Activity (AID 2283020); settings: primary human endothelial cells (HUVEC); actives raise or lower the signal
Outline: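 Using DMSO-treated wells as the baseline, bidirectional curve fitting was applied to ELISA-measured IL-8 from human umbilical vein endothelial cultures sampled 24 h after compound addition.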

[6] = read-out: Monokine induced gamma interferon (MIG), CXCL9 (gene 4283); assay: BSK_3C_MIG: BioMAP Diversity Plus: 3C Assay for Monokine induced gamma interferon (MIG) Biomarker Activity (AID 2283021); settings: primary human endothelial cells (HUVEC); actives raise or lower the signal;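 on AC50: MIG protein level measured by immunoassay in the treated endothelial cultures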
Outline: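 ELISA-measured MIG in dosed HUVEC 3C cultures at 24 h, analysed by bidirectional fitting with DMSO defining baseline activity.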

[7] = target: human Vitamin D Receptor (VDR), VDR (gene 7421) (UniProt P11473); assay: ATG_VDR_TRANS: Attagene TRANS-FACTORIAL HepG2 Assay for human Vitamin D Receptor (VDR) (AID 2283022; active means hit-call score of the fitted dose curve at least 0.9, where 1 is the maximum)
human Vitamin D Receptor (VDR), VDR (gene 7421), sequence (P11473 whole entry, looked up, the tested form may be a part): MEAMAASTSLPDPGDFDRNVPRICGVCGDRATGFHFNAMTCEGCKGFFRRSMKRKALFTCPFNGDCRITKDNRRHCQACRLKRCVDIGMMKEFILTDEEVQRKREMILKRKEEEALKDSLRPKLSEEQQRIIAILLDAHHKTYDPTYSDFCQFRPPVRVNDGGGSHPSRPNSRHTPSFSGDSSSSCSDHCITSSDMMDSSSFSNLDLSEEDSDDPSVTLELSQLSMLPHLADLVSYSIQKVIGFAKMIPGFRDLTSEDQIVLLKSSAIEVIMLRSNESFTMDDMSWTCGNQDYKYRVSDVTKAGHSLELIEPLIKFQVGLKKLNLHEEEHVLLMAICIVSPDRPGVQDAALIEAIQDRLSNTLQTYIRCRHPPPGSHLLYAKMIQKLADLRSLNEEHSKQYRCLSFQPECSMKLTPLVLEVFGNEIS
Outline: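 Transactivation by an exogenous VDR-Gal4 chimera in transiently transfected HepG2 cells was measured as reporter transcript level 24 hours after chemical treatment. RT-PCR products were analysed by capillary electrophoresis and fitted in the positive direction relative to DMSO.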

[8] = BSK_3C_SRB: Viability Assessment in the BioMAP Diversity Plus: 3C Assay (AID 2283023); settings: primary human endothelial cells (HUVEC);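 further: fitted both ways against DMSO so a hit may be signal rise or drop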
Outline: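 Cytotoxicity readout in parallel HUVEC 3C cultures: after 24 h compound exposure, cells fixed with 10% TCA, stained with 0.1% SRB and read at 560 nm. Gain or loss relative to DMSO fitted.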

[9] = read-out: Matrix Metallopeptidase 1 (MMP1), MMP1 (gene 4312); assay: BSK_BE3C_MMP1: BioMAP Diversity Plus: BE3C Assay for Matrix Metallopeptidase 1 (MMP1) Biomarker Activity (AID 2283024); settings: primary human bronchial epithelial cells; actives raise or lower the signal
Outline: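 In this multiplexed primary-cell system, human bronchial epithelium received chemicals for 24 h before an ELISA for MMP1. Values reflect bidirectional fits normalised to the DMSO baseline.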

[10] = BSK_3C_Vis: BioMAP Diversity Plus: 3C Assay for Morphology Visualization (AID 2283025); settings: primary human endothelial cells (HUVEC);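 further: fitted both ways so gain or loss versus DMSO counts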;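 on AC50: light microscopy image of cell morphology used as background control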
Outline: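 Light-microscopy morphology readout, 24 h exposure, human primary umbilical vein endothelium; analysed relative to DMSO with bidirectional fitting.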

[11] = read-out: Pselectin, SELP (gene 6403); assay: BSK_4H_Pselectin: BioMAP Diversity Plus: 4H Assay for Pselectin Biomarker Activity (AID 2283026); settings: primary human endothelial cells (HUVEC); actives raise or lower the signal
Outline: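 Bidirectional fits against DMSO gave the endpoint. Cells: primary human umbilical vein endothelium, chemical-treated for 24 h before ELISA detection of P-selectin.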

[12] = BSK_4H_SRB: Viability Assessment in the BioMAP Diversity Plus: 4H Assay (AID 2283027); settings: primary human endothelial cells (HUVEC);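 further: cells exposed to compound for 24 h before staining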;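 on AC50: curves fitted both ways versus DMSO so AC50 may be loss or gain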
Outline: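 Cytotoxicity read-out in primary human endothelial cells: after 24 h compound exposure, cells were TCA-fixed (10%), stained with 0.1% SRB and absorbance taken at 560 nm. Values fitted in both directions relative to DMSO.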

[13] = BSK_BE3C_SRB: Viability Assessment in the BioMAP Diversity Plus: BE3C Assay (AID 2283028); settings: primary human bronchial epithelial cells;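 on AC50: fitted both ways so AC50 may mark signal gain or loss versus DMSO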
Outline: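 Cytotoxicity read-out: SRB (0.1%) staining of TCA-fixed (10%) human lung bronchial epithelial cells, absorbance 560 nm, 24 h post-dosing. Curves fitted both directions relative to DMSO.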

[14] = read-out: Thrombomodulin, THBD (gene 7056); assay: BSK_3C_Thrombomodulin: BioMAP Diversity Plus: 3C Assay for Thrombomodulin Biomarker Activity (AID 2283029); settings: primary human endothelial cells (HUVEC); actives raise or lower the signal
Outline: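 In a multiplexed primary-cell system, human umbilical vein endothelium received chemical and was assayed 24 h later for thrombomodulin by ELISA. Parallel cultures were SRB-stained (0.1% SRB after 10% TCA fixation, read at 560 nm) to flag cytotoxicity.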

[15] = read-out: Urokinase-type plasminogen activator receptor (uPAR), PLAUR (gene 5329); assay: BSK_4H_uPAR: BioMAP Diversity Plus: 4H Assay for Urokinase-type plasminogen activator receptor (uPAR) Biomarker Activity (AID 2283030); settings: primary human endothelial cells (HUVEC); actives raise or lower the signal
Outline: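 uPAR level read by ELISA on HUVEC cultures (BioMAP 4H) 24 h post-dosing, analyzed for gain or loss relative to DMSO. Parallel SRB staining assessed overt cytotoxicity.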

[16] = read-out: Vascular endothelial growth factor receptor 2 (Homo sapiens) (UniProt P35968); assay: BSK_4H_VEGFRII: BioMAP Diversity Plus: 4H Assay for Vascular endothelial growth factor receptor 2 (VEGFR2) Biomarker Activity (AID 2283031); settings: primary human endothelial cells (HUVEC); actives raise or lower the signal;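 on AC50: cell-surface VEGFR2 protein level quantified by ELISA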
Outline: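 Measured by ELISA after 24 h of compound treatment: VEGFR2 on primary human umbilical vein endothelial cells, fitted in both directions relative to DMSO. Parallel cultures received SRB staining (560 nm) for overt cytotoxicity.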

[17] = read-out: Human Leukocyte Antigen - DR isotype (HLADR), HLA-DRA (gene 3122); assay: BSK_BE3C_HLADR: BioMAP Diversity Plus: BE3C Assay for Human Leukocyte Antigen - DR isotype (HLADR) Biomarker Activity (AID 2283032); settings: primary human bronchial epithelial cells; actives raise or lower the signal
Outline: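 BioMAP BE3C format: human bronchial epithelium, 24 h compound treatment, ELISA detection of HLA-DR, with bidirectional analysis relative to DMSO.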

[18] = read-out: Vascular cell adhesion molecule 1 (VCAM1), VCAM1 (gene 7412); assay: BSK_4H_VCAM1: BioMAP Diversity Plus: 4H Assay for Vascular cell adhesion molecule 1 (VCAM1) Biomarker Activity (AID 2283033); settings: primary human endothelial cells (HUVEC); actives raise or lower the signal
Outline: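 In this human endothelial (HUVEC) system, biomarker ELISA was run 24 h after compound addition, and total protein in parallel wells was assessed by SRB at 560 nm; DMSO served as negative control.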

[19] = read-out: Monocyte Chemoattractant Protein-1 (MCP1), CCL2 (gene 6347); assay: BSK_3C_MCP1: BioMAP Diversity Plus: 3C Assay for Monocyte Chemoattractant Protein-1 (MCP1) Biomarker Activity (AID 2283017); settings: primary human endothelial cells (HUVEC); actives raise or lower the signal
Outline: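 MCP-1 was measured by ELISA 24 h after dosing in primary HUVEC 3C cultures and fitted in both directions relative to DMSO; cytotoxicity was checked by SRB total-protein staining in parallel wells.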

[20] = read-out: Interferon-gamma inducible Protein 10 (IP10), CXCL10 (gene 3627); assay: BSK_BE3C_IP10: BioMAP Diversity Plus: BE3C Assay for Interferon-gamma inducible Protein 10 (IP10) Biomarker Activity (AID 2283034); settings: primary human bronchial epithelial cells; actives raise or lower the signal
Outline: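 BE3C cells (human bronchial epithelial, primary); 24 h exposure; ELISA for IP-10; DMSO-referenced bidirectional fit.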

Measured: AC50

E-selectin (Homo sapiens), sequence (P16581 whole entry, looked up): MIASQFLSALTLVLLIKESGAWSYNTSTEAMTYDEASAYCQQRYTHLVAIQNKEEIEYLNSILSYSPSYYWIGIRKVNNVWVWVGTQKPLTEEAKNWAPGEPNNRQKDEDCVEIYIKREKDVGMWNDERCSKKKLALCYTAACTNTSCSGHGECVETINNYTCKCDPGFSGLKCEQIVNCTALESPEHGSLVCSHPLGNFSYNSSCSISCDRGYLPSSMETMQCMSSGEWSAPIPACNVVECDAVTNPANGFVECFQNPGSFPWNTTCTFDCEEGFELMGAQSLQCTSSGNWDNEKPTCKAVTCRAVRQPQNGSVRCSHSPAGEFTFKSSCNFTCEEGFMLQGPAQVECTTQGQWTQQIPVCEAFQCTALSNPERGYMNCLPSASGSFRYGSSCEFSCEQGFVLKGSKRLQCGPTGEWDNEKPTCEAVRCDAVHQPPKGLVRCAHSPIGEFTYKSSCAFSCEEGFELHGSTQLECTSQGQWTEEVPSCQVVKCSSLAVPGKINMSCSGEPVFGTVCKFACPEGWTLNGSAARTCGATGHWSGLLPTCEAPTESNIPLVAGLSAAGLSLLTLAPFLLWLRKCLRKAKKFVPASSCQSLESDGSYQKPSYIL

COc1cccc(-c2ccc(/C=C\CN3CCCCCC3)cc2Cl)c1
active: [1] 28.6 µM | [2] 29 µM | [3] 25 µM | [4] 27.8 µM | [5] 31.9 µM | [6] 34.3 µM | [8] 25.8 µM | [9] 4.82 µM | [10] 14.9 µM | [11] 26.5 µM | [12] 27.9 µM | [15] 26.9 µM | [16] 32.6 µM | [17] 29.4 µM | [18] 28.4 µM
inactive: [7] | [13] | [14]

COC(=O)c1ccccc1O
inactive: [1] | [2] | [19] | [3] | [4] | [5] | [6] | [8] | [9] | [10] | [11] | [12] | [13] | [14] | [15] | [16] | [17] | [18] | [20]

COC(=O)CC(=O)OC
inactive: [1] | [2] | [19] | [3] | [4] | [5] | [6] | [7] | [8] | [9] | [10] | [11] | [12] | [13] | [14] | [15] | [16] | [17] | [18] | [20]

Nc1ccc(Nc2ccccc2)cc1
active: [1] 5.7 µM | [4] 2.83 µM | [9] 8.67 µM | [11] 3.97 µM | [18] 3.97 µM
inactive: [2] | [19] | [3] | [5] | [6] | [8] | [10] | [12] | [13] | [14] | [16] | [17]

CCN(C(=O)c1cc(C)cc(OC[C@H](C)Nc2ccncc2)c1)C(C)C
inactive: [1] | [2] | [19] | [3] | [4] | [5] | [6] | [8] | [9] | [10] | [11] | [12] | [13] | [14] | [15] | [16] | [17] | [18]

O=C(CCCCCCCCc1cccnc1)N1CCC(C=C(c2ccccc2)c2ccccc2)CC1
inactive: [14]
active: [1] 19.4 µM | [2] 27.3 µM | [19] 8.66 µM | [3] 5.75 µM | [4] 6.54 µM | [5] 8.66 µM | [6] 14.2 µM | [7] 100 µM | [8] 8.88 µM | [10] 10.9 µM | [11] 6.41 µM | [12] 13.1 µM | [13] 34.2 µM | [15] 11.2 µM | [16] 8 µM | [17] 17.6 µM | [18] 12.7 µM | [20] 24.5 µM

CCC(C)(C)C(=O)O[C@H]1C[C@@H](C)C=C2C=C[C@H](C)[C@H](CC[C@@H]3C[C@@H](O)CC(=O)O3)[C@H]21
active: [1] 30.2 µM | [2] 33.1 µM | [19] 18.6 µM | [3] 0.392 µM | [4] 25.8 µM | [5] 26.5 µM | [8] 3.97 µM | [9] 31.9 µM | [10] 20 µM | [12] 10.1 µM | [13] 36.1 µM | [14] 0.526 µM | [15] 20 µM | [16] 26.9 µM | [17] 30.8 µM | [18] 29.9 µM | [20] 34.1 µM
inactive: [6] | [11]
